Bioassay records deposited in PubChem by several laboratories.
NR2F2 inh = NR2F2 transcriptional activity inhibitors, primary screen, cell-based, luciferase reporter, HEK293T, luminescence | COUP transcription factor 2 (Homo sapiens), P24468 | HEK293T NGFI-A luciferase reporter | inhibition, % at 8.6 µM | 370,000 compounds, 0.7% hits;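 active = inhibition above a per-plate cutoff, mean inhibition of test wells between control levels plus 3 SD, cut at about 38% in these data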;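 note: cells cotransfected with COUP-TFII expression vector driving the NGFI-A reporter; 0% = median of COUP-TF2 test wells and 100% = reporter-only cells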
Target sequence (P24468 whole entry, looked up): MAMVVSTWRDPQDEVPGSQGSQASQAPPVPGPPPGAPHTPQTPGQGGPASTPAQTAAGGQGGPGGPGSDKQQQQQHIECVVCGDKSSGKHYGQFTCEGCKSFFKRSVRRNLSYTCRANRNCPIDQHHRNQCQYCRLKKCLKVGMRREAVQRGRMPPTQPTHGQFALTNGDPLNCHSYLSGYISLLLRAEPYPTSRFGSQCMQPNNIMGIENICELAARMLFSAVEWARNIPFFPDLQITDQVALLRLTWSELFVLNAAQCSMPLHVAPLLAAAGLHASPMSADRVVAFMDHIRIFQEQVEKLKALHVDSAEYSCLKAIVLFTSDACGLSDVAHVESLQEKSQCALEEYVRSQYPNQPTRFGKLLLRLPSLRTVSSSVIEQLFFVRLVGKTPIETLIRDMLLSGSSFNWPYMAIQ
Jurkat NFkB inh = inhibitors of induced NF-kB luciferase reporter, primary screen, TCR NF-kB activation inhibitor project, cell-based, luminescence, uHTS. Jurkat, PMA/ionomycin-induced NF-kB luciferase reporter. inhibition, % at 4 µM. 330,000 compounds, 0.53% hits. AID 435003, 2010; in the data active = inhibition above about 50%
H9c2 protect = cardioprotection against H2O2-induced cell death, primary screen, uHTS, H9c2 cells, ATPLite luminescence; H9c2 cardiomyocytes, H2O2 injury protection, 2 h; protection from H2O2 cell death, % at 20 µM; 360,000 compounds, 0.63% hits;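 active = compounds giving at least 50% protection of heart cells from peroxide-induced death in the single-dose screen, raw or plate-pattern-corrected value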;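 note: 0% = DMSO wells with peroxide and 100% = DMSO wells without peroxide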
TAG inh = inhibitors of triacylglycerol accumulation, primary screen, cell-based, uHTS, fluorescence, H9c2; 230,000 compounds, 0.66% hits; inhibition, % at 12.5 µM; H9c2 cells, Nile Red lipid (TAG) fluorescence; cells loaded with 200 µM oleic acid; AID 651582, 2012;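 active = pattern-corrected inhibition of lipid staining of at least 50% with the nuclear-stain viability signal not falling by more than 50%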;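 note: 0% = DMSO wells and 100% = triacsin C control wells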
Gli-Sufu block = Gli-Sufu pathway antagonists, primary screen, luciferase luminescence, Sufu-KO-LIGHT cells, uHTS | Sufu-KO-LIGHT fibroblasts, Gli luciferase reporter luminescence | inhibition, % at 5 µM | 340,000 compounds, 0.74% hits;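 active = inhibition above about 55%, limit read from the data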;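 note: 0% = DMSO-treated cells and 100% = wells with medium but no cells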
697 NFkB inh = inhibitors of PMA/ionomycin-induced NF-kB reporter, 697 cells, primary screen, B-cell NF-kB inhibitor project, cell-based, luminescence, uHTS; 697 B-cell NF-kB luciferase reporter, 16 h; inhibition, % at 4 µM; 330,000 compounds, 0.33% hits; AID 435022, 2010; in the data active = inhibition above about 35%
697 NFkB conf = PMA/ionomycin-induced NF-kB reporter inhibitors, 697 retest, confirmation, B-cell NF-kB inhibitor project, cell-based, luminescence, single concentration; 2,000 compounds, 35% hits; shares compounds with 697 NFkB inh; 697 B-cell NF-kB luciferase, 16 h; inhibition, % at 4 µM; in the data active = inhibition mostly above about 28%, no sharp cut-off; inactive = mostly below about 22%
Numbers without * were called inactive; i = inactive; · = no result shown. In the library only some 2.6% were active in any assay of this set; here they are far more common.

SMILES	NR2F2 inh	Jurkat NFkB inh	H9c2 protect	TAG inh	Gli-Sufu block	697 NFkB inh	697 NFkB conf
C=CCN1C(=O)[C@H](CC(=O)N2CCN(C(=O)c3ccco3)CC2)[C@@]2(C(=O)OCC)CCCC=C12	3	·	·	·	·	·	·
O=C(O)CCCCCn1c(SCc2cc(=O)n3ccccc3n2)nc2ccsc2c1=O	-4	7	46	·	-6	36*	23
COc1ccc(Nc2nccc(-c3cccc(N)c3)n2)cc1	11	-117	-3	·	-130	-273	-177
O=C(/C=C/c1ccco1)Nc1nc(-c2ccccc2)cs1	-17	-52	2	·	-19	-75	·
C(=N\Nc1nc(Nc2ccccc2)nc(Nc2ccccc2)n1)/c1cccnc1	-10	-15	15	42	3	35*	30*
C#CCNC(=O)C[C@@H]1C[C@@](CCC(=O)OCC)(C(=O)OCC)C2=CCCCN2C1=O	5	·	·	·	·	·	·
COC(=O)c1cc2c(c3c4cc(F)ccc4n(S(=O)(=O)c4ccccc4)c13)C(=O)N(Cc1ccccc1)C2	8	·	·	·	·	·	·
CCc1ccccc1NC(=O)CSc1nnc([C@@H]2CCCN2C(=O)OC(C)(C)C)o1	-3	-15	-1	5	-6	36*	16
CN1CCCCC(NC(=O)COCc2ccccc2)C1=O (stereo not drawn)	4	·	·	·	·	·	·
CC(=O)Oc1ccc(-c2csc(Nc3ccccn3)n2)cc1	-45	·	-4	23	·	·	·
COc1cccc(-c2noc(CCC(=O)NCCc3ccccc3)n2)c1	-10	-9	-3	·	8	49*	49*
COC(=O)[C@]12C[C@H](CC(=O)NCc3cccc4ccccc34)C(=O)N(Cc3ccco3)C1=C[C@H](C(C)(C)C)O[C@@H]2C	1	·	·	·	·	·	·
O=C1CCCN1CCC(=O)N1CCCC(Nc2ccc(F)c(F)c2)C1 (stereo not drawn)	9	-7	4	0	13	7	·
CN(C)CCCNC(=O)c1ccc(Cl)c(S(=O)(=O)N2CCCCCC2)c1	-21	-24	11	2	25	-3	·
O=C(O)COc1ccc(-c2nccc(-c3ccccn3)n2)cc1	41*	6	-8	-12	18	52*	56*
Cc1oc(-c2ccc(Cl)cc2)nc1CN1CCCC(C(=O)NC2CC2)C1 (stereo not drawn)	6	10	-2	·	10	-2	·
CC(=O)/C(C#N)=C1\NC(=O)C(Cc2ccccc2C)S1 (stereo not drawn)	-82	19	7	12	6	i	i
O=C(O)c1ccccc1N/N=C\c1ccnc2ccccc12	-46	-61	-31	-10	2	-262	-97
O=C1CC(C(=O)Nc2cccc(F)c2)n2c(nc3ccccc32)N1 (stereo not drawn)	9	-2	-3	17	0	35*	-6
CC(C)(C)OC(=O)NCc1ccc(NC(=O)c2nc[nH]c2C(=O)NCCN(CCNC(=O)c2[nH]cnc2C(=O)Nc2ccc(CNC(=O)OC(C)(C)C)cc2)CCNC(=O)c2[nH]cnc2C(=O)Nc2ccc(CNC(=O)OC(C)(C)C)cc2)cc1	-1	-4	0	·	1	-6	·
CCCCc1c(-c2ccccc2OC)ncn1Cc1c(Cl)cccc1Cl	3	·	·	·	·	·	·
COc1ccc2c(c1)CCCN2C(=O)C1CCCN(S(=O)(=O)c2ccc(Cl)s2)C1 (stereo not drawn)	9	·	·	·	·	·	·
CCN(CC(=O)Nc1c(F)cccc1F)C(=O)C1(c2ccccc2)CC1	26	7	3	-11	11	50*	19*
Cc1cccc(C)c1NC(=O)CSc1nnc([C@@H]2CCCN2C(=O)OC(C)(C)C)o1	-25	8	-1	-6	-4	22	·
O=C(Nc1ccc(F)cc1F)N1CCCN(c2ccc(C(F)(F)F)cn2)CC1	33	-3	-7	-13	7	-32	·
O=C(NCCCN1CCOCC1)c1cc(-c2cccs2)on1	24	-24	0	·	-5	48*	24
O=C(CSc1ncn[nH]1)Nc1ccc(Cl)c(Cl)c1	14	5	-6	-9	5	35*	17
COC(=O)C1=C(C)N(Cc2cccc(C(F)(F)F)c2)C(=NCc2ccc(OC)cc2)NC1c1ccc(F)cc1 (stereo not drawn)	-4	·	·	·	·	·	·
